This excerpt belongs to a sample that is enriched for hits.
G9a inh = inhibitors of human histone lysine methyltransferase G9a | G9a H3K9 monomethylation, AlphaScreen, 2 h | Potency, µM (series often up to 102 µM), usual class: inhibitors | actives 8.8% (n = 350,000) | AID 504332; also: nearly all actives have a fitted effect of over 75% in size
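Chemiluminescent proximity detection of H3K9 monomethylation, read after 10 min bead incubation in the dark. Reaction: 20 nM G9a, 500 nM biotin-H3K9 peptide, 20 uM SAM cofactor, 2 h, room temperature, following 15 min enzyme-compound preincubation.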
Sfp PPTase inh = inhibitors of Bacillus subtilis Sfp phosphopantetheinyl transferase; Q9F4F7; Biochemical Sfp PPTase activity, qHTS; Potency, µM, actives largely listed as inhibitors; actives 3.5% (n = 310,000);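 also: the enzyme is Sfp with the accession as filed and its product quenches rhodamine fluorescence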
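Fluorescence-quenching assay: 15 nM Sfp-PPTase preincubated 15 min at room temperature with compound, then 5 uM rhodamine-CoA and 12.5 uM BHQ-2-labelled YbbR peptide added. Fluorescence (ex 525/em 598 nm) read at start and after 30 min; difference gives rate.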
VDR inhibitor = vitamin D3 receptor (human) inhibition; P11473; VDR-SRC2-3 peptide fluorescence polarization, 2 h; Potency, µM, usual class: inhibitors; actives 0.93% (n = 400,000); AID 504847
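Reagent solutions, kept cold and dark, are dispensed first; compounds are then pinned in at 23 nl, plates briefly spun, and incubated 2 h at ambient temperature. Inhibition of VDR–SRC2-3 peptide binding is read by fluorescence polarization.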
Glioma ERSR ind = ER stress response induction in glioma; Potency, µM, usual class: activators; AID 602332; actives 0.02% (n = 420,000); U87-MG GRP78 promoter luciferase reporter, 16 h; also: series mostly up to about 76 µM; nearly all actives have a fitted effect of over 35% in size
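ERSR induction read as luciferase luminescence (Bright-Glo, 10 min at room temperature) in stably transfected human U87-MG glioma cells exposed to compounds for 16 h, using GRP78 as sensor.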
ALOX12 inh = inhibitors of human 12S-lipoxygenase ALOX12; purified 12hLO, xylenol orange hydroperoxide absorbance; actives 1.1% (n = 580,000); Potency, µM (doses to about 108 µM), most hits filed as inhibitors
Target sequence (P18054 whole entry, looked up): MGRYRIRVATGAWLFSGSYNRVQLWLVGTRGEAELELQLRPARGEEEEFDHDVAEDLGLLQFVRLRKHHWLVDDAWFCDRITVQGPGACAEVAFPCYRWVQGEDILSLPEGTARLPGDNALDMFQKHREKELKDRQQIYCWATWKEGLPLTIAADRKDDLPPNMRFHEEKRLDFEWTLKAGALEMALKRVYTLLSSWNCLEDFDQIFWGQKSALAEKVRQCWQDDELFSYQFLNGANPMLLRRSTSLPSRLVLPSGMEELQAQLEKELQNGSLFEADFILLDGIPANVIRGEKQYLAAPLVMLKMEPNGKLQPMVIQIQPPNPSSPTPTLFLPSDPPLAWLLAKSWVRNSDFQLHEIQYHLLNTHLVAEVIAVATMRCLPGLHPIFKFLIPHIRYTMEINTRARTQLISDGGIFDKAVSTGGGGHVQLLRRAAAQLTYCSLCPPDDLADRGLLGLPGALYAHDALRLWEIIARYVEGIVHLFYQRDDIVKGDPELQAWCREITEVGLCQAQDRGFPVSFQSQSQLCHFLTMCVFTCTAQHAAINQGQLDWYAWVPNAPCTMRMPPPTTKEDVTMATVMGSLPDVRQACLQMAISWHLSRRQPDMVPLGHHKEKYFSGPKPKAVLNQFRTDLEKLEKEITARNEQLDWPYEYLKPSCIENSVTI
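Purified human 12hLO at 150 nM in 25 mM Hepes, 0.01% Triton X-100, pH 7.0, preincubated 15 min at room temperature with compound. Reaction started with 40 uM arachidonic acid, 30 min at room temperature. Hydroperoxide measured by Fe-xylenol orange, 573/405 nm absorbance ratio.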
Numbers stand for hits; . = inactive; ? = inconclusive; / = not tested or not shown; [ ] = remark or other dose. Calls follow the shape of the dose curve; as a rule, active = well fitted curve in the direction sought with a large enough effect; inconclusive = small, poorly fitted or top-dose-only effect, or another doubt; inactive = no such curve, though single readings can be large; an effect the other way counts as inactive or inconclusive.

SMILES | G9a inh | Sfp PPTase inh | VDR inhibitor | Glioma ERSR ind | ALOX12 inh
Fc1ccc(NC(=S)Nc2cccc3ccccc23)cc1 | 79.4µM | . | . | . | .
COCCn1c(SCC(=O)Nc2ccccc2C(F)(F)F)nc2ccccc2c1=O | / | . | . | . | .
Cc1cccc(OCCCC(=O)Nc2ccc(N(C)C)cc2)c1 | 1.78µM | . | . | . | .
Clc1cccc(Cc2c(-c3ccco3)nc3ccc(Cl)cn23)c1 | / | / | / | . | 22.4µM
COc1ccc2nc(NC(=O)CSc3nc(C)cc(C)n3)sc2c1 | ? | . | . | . | .
CN(C)c1ccc(/C=N/NC(=O)c2ccc(-n3cnnn3)cc2)cc1 | ? | / | . | . | .
O=C(CSc1nnc(-c2cccnc2)n1Cc1ccco1)c1ccc2ccccc2c1 | 50µM | . | . | . | .
Cc1ccc(NC(=O)CN2C(=O)NC(C)(c3ccc(Cl)cc3)C2=O)cc1 (stereo not given) | . | . | . | . | .
CCCCCC(/C=N/Nc1ccc(S(=O)(=O)N2CCOCC2)cc1[N+](=O)[O-])=C\c1ccccc1 | 11µM | . | . | . | .
O=C(CSc1ccc2ccccc2c1)Nn1cnnc1 | .[12.7 µM] | . | . | . | .
Cc1ccc(CS(=O)(=O)c2ncc(Cl)c(C(=O)Nc3nc4ccc(C)cc4s3)n2)cc1 | . | / | ? | . | ?
Cc1cc(Nc2ccccc2)c2c([N+](=O)[O-])cc(C)c(C)c2n1 | 14µM | . | . | . | .
Cc1ccc(NC(=O)CSc2nnc(-c3ccncc3)s2)cc1 | . | . | . | . | .
CCNC(=O)C(C)Nc1nc(-c2ccccc2)nc2ccccc12 (stereo not given) | / | / | / | / | .
NCc1ccccc1-c1cnc2ccccc2c1 | / | / | / | / | .[12.5 µM]
COc1ccc(-c2cc(C(=O)Nc3c(C)nn(Cc4ccc(F)cc4)c3C)no2)cc1OC | . | / | . | . | .
Cc1nnc(N2CCOCC2)c2c1nnn2Cc1ccccc1Cl | / | / | / | / | .
COC(=O)c1cc(=O)n(Cc2ccc3c(c2)OCO3)c(=Nc2ccccc2)s1 | ? | . | . | . | .
O=C(CSc1nnc(-c2cc3ccccc3cc2O)n1Cc1ccco1)N1CCc2ccccc2C1 | ? | 45µM | . | . | .
O=C(OCc1ccccc1)N1CCC2CC1c1cc(N3CCN(C(=S)NCCc4ccccc4)CC3)ccc12 (stereo not given) | / | / | / | . | 20µM
CCN(CC)CCNC(=O)CCc1ncc(-c2ccc(F)cc2)o1 | / | / | / | / | .
CCc1ccc2oc(C(=O)NCC(c3cccs3)N3CCCCC3)cc(=O)c2c1 (stereo not given) | / | / | / | / | .
COc1cc(Nc2ccc(S(=O)(=O)N3CCN(C)CC3)cc2[N+](=O)[O-])cc(OC)c1 | 50.1µM | / | . | . | ?
CC(=O)c1cc(NC(=O)c2ccccc2)c(=O)oc1C | 32µM | ? | . | . | .
CC(C)CSc1ccc(S(=O)(=O)NCC(=O)O)cc1[N+](=O)[O-] | 50µM | . | . | . | .
SMILES | G9a inh | Sfp PPTase inh | VDR inhibitor | Glioma ERSR ind | ALOX12 inh
COc1ccc(C(=O)Cn2c(Cl)nc3c2c(=O)n(C)c(=O)n3C)cc1 | .[12.7 µM] | 12.6µM | . | . | ?
CCC1CN(C(=O)c2cnn(-c3ccccc3F)c2C(F)(F)F)CCO1 (stereo not given) | / | / | / | / | .
CCCc1cc(=O)oc2c(C)c(OC(C)C(=O)NCCCn3ccnc3)ccc12 (stereo not given) | / | / | / | / | .
O=C1CC(c2ccccc2)N(C(=O)C2CC2)CCCN(C(=O)Cc2c[nH]c3ccccc23)CCN1 (stereo not given) | / | / | / | / | .
CCOc1cccc(=O)c2c(C)n(Cc3ccccc3)c(C)c12 | / | . | . | . | .
Oc1cccc(/C=N/NC(=S)Nc2cccnc2)c1O | 11µM | ? | . | . | 45µM
CCOc1ccc2noc3c2c1C(=O)c1ccccc1-3 | ? | ? | . | . | .
Cc1cccc(C)c1Nc1c(-c2ccccc2F)nc2cccc(C)n12 | 18µM | / | . | . | .
O=C(CSc1cccc2cccnc12)Nc1cc(C(=O)O)cc(C(=O)O)c1 | / | . | . | . | 25.1µM
C[C@H](N)c1nnc(SCC(N)=O)o1 | 13µM | . | . | . | .
Oc1ccc(/C=N/n2c(-c3ccco3)csc2=Nc2cccnc2)c(O)c1 | ? | 44.7µM | . | . | ?
CCOc1ccc(NC(=O)c2cc(=O)c3c(C)cc(C)cc3o2)cc1 | / | / | / | / | .
COc1ccc(-c2ccnc3nc(C4CCC4)nn23)c(F)c1 | / | / | / | / | .
C/C=C/c1ccc(OCCn2cncn2)c(OC)c1 | 14.1µM | ? | . | . | ?
COCCN(CCOC)S(=O)(=O)c1ccc(C(=O)Nc2nnc(C)o2)cc1 | 7.1µM | 89µM | . | . | .
COc1cccc([C@@H]2Oc3ccc(OC)cc3C(=O)[C@H]2OC(=O)NCc2ccc3c(c2)OCO3)c1 | 44.7µM | . | . | / | /
Cc1cc(C)cc(NC(=S)Nc2cccc3ccccc23)c1 | . | . | . | . | ?
COc1cccc(C(O)c2nc(C(=O)Nc3ccc4c(c3)CC(=O)N4)c(C)o2)c1 (stereo not given) | / | / | / | / | .
CN(C)CCCNc1nc(-c2ccccc2)nc2ccccc12 | 79.4µM | . | . | . | ?
COc1cc(C(=O)/C(=C/c2cccnc2)c2nc3ccccc3o2)cc(OC)c1OC | / | / | / | / | .
CNC(=O)c1csc(-c2cccs2)n1 | . | . | . | . | .
O=C1C(=O)c2ncccc2-c2cccnc21 | .[2.33 µM] | 0.63µM | 1.3µM | . | /
Cc1ccc(Nc2nc(CSc3nnc(-c4ccncc4)n3C)cs2)cc1 | 40µM | 40µM | . | . | .
CCOC(=O)c1c(CSc2ccccc2)n(C)c2cc(Br)c(O)c(CN(C)C)c12 | 40µM | . | . | . | .
COc1cccc(CNC(=O)CCC2CCCN(C(=O)CCC(F)(F)F)C2)c1 (stereo not given) | . | . | . | . | .
SMILES | G9a inh | Sfp PPTase inh | VDR inhibitor | Glioma ERSR ind | ALOX12 inh
C=CCn1c(Cc2cccc3ccccc23)n[nH]c1=S | 2.2µM | . | . | . | .
O=C1/C(=C/c2ccc3ccccc3c2)Cc2ccccc21 | / | / | / | / | .
O=C(OCCC12CC3CC(CC(C3)C1)C2)c1ccc(NCc2cc(O)ccc2O)cc1 | / | / | . | . | 5.6µM
CCOC(=O)COc1ccc(Br)cc1/C=C1\NC(=O)NC1=O | / | / | / | / | .
CC(C)CC(=O)NCCC1=CCCCC1 | / | / | / | / | .
COc1ccc(CCn2c(-c3ccc(Cl)cc3)n[nH]c2=S)cc1OC | 2.24µM | ? | . | . | .
COc1cc(C(=O)Nc2ccc3oc(C)nc3c2)ccc1C | / | / | / | / | .
O=C(O)c1ccc(Nc2nc3ccccc3nc2NS(=O)(=O)c2cccs2)cc1 | 50µM | . | . | . | ?
Cc1cccc2nc(-c3ccco3)c(Nc3ccccc3)n12 | ? | . | . | . | .
O=C(CN1CCN(Cc2ccccc2)C1=O)NCc1ccc(Cl)cc1 | . | . | . | . | .
CCCc1nc2scc(-c3ccccc3)c2c(=O)n1N | .[12.7 µM] | . | . | . | .
CCOC(=O)c1sc2cc([N+](=O)[O-])cc(SCC(=O)OC)c2c1N | 7.9µM | ? | ? | . | ?

Screens deposited in PubChem BioAssay by National Center for Advancing Translational Sciences (NCATS).
